From PubChem
NPC1 promoter act: activators of NPC1 promoter. Huh7 NPC1 promoter luciferase reporter, 24 h. hit rate 2.4% among 320,000. Potency, µM (titrated, usually from 9.22 µM), without a hit: top-dose activation, most hits filed as activators; also: % of control where 0% means no effect; nearly all actives have a fitted effect of over 60% in size
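Luminescence from an NPC1 promoter-driven luciferase reporter in stably transfected Huh7 cells was measured after 24 h compound treatment at 37 °C, followed by 10 min ambient incubation with luciferase detection reagent.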
p53 reactivation: mutant p53 re-activation in reporter cells; H1299 p53-A138V BP100-luciferase reporter, luminescence, 24 h; Potency, µM (highest dose often 92.2 µM), for inactives: at the highest dose activity change, positive = activation, most hits filed as activators; hit rate 0.063% among 320,000; AID 504706; also: % of control where 0% means no effect; nearly all actives have a fitted effect of over 45% in size
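H1299 (p53-null), stable ts p53-A138V + BP100-Luc; 1000 cells/well, Opti-MEM/10% FBS; cpd 4 pt, 1:5; 24 h, 37 deg C, 5% CO2; detection reagent 10 min RT; luminescence.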
Rab9 promoter act: Rab9 promoter activation. Huh7 Rab9 promoter-luciferase reporter, luminescence, 24 h. Potency, µM (titrated, usually from 9.22 µM), for the others: at the top dose activation, negative = inhibition, hits mostly activators. hit rate 2.8% among 320,000. AID 485297; also: % of control where 0% means no effect; nearly all actives have a fitted effect of over 60% in size
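Stable Rab9-luc Huh7, 1500 cells/well, 2 h settle; cmpd in DMSO, 24 h, 37 °C/5% CO2; luciferase reagent 10 min RT; luminescence.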
ELG1 genotoxic: inducers of genotoxicity in HEK293T ELG1-luciferase cells. Potency, µM (doses to about 46 µM), without a hit: at the top dose activity change, positive = activation, hits mostly activators. AID 504466. HEK293T ELG1-luciferase reporter, luminescence, 16 h. hit rate 1.3% among 330,000; also: % of control where 0% means no effect; nearly all actives have a fitted effect of over 60% in size
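ELG1-luciferase HEK293T cells, 2,000/well; compound pinned in; 16 hr, 37 °C, 5% CO2; ONE-Glo, 30 min RT; luminescence on CCD imager.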
SMN2 splice enh: enhancers of SMN2 splice variant expression. HEK293 SMN2-luciferase splicing reporter, luminescence, 30-36 h. AID 1458. Potency, µM (doses to about 46.1 µM), for inactives: top-dose activity change, positive = activation, actives largely listed as activators. hit rate 2.8% among 210,000; also: % of control where 0% means no effect; nearly all actives have a fitted effect of over 55% in size
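HEK293 cells carry an SMN2 minigene-luciferase reporter in which exon 7 inclusion puts luciferase in frame. Cells were seeded at 2000 cells/well, attached for 10-12 hours, then exposed to compounds for 30-36 hours at 37C before ONE-Glo luminescence.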
FLuc counter: firefly luciferase modulation, counter-screen for miR-21 project; P08659; purified FLuc, Km substrates, luminescence inhibition; Potency, µM (doses to about 57.5 µM), without a hit: top-dose activity change, negative = inhibition, hits mostly inhibitors; hit rate 6.9% among 360,000;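 also: plate controls were vehicle for no effect and reference inhibitor for full effect; nearly all actives have a fitted effect of over 55% in size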
Target sequence (P08659 whole entry, looked up): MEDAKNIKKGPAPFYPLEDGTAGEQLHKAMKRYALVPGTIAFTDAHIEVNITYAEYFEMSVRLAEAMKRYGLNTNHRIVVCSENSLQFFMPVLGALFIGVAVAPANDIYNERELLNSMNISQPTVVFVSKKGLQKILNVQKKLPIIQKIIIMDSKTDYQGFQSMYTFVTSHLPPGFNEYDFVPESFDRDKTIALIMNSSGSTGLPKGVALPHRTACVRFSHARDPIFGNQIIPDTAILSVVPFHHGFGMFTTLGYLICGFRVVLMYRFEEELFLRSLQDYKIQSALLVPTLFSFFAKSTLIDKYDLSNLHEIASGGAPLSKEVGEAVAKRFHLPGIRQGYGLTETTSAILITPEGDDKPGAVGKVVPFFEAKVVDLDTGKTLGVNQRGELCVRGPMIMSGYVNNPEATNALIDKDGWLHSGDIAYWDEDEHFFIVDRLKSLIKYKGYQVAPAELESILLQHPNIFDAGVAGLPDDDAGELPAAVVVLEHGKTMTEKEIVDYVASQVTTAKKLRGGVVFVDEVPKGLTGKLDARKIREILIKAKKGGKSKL
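Biochemical qHTS of compounds, final roughly 60 µM downward over six points, against 10 nM purified firefly luciferase using Km concentrations of substrates (10 uM D-luciferin, 10 uM ATP) in Tris acetate pH 7.5 buffer; luminescence output.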
* = called active by the depositor; u = inconclusive; x = no result given; [ ] = remark or other dose. The list is not random: actives were taken first. Their share in the collection is about 7.4%. Calls follow the shape of the dose curve; as a rule, active = well fitted curve in the direction sought with a large enough effect; inconclusive = small, poorly fitted or top-dose-only effect, or another doubt; inactive = no such curve, though single readings can be large; an effect the other way counts as inactive or inconclusive. Potency is read from the fitted curve at half-maximal effect.

SMILES	NPC1 promoter act	p53 reactivation	Rab9 promoter act	ELG1 genotoxic	SMN2 splice enh	FLuc counter
COc1ccc(/C=C2\Oc3cc(OCC(=O)N4CCC(C(=O)O)CC4)ccc3C2=O)c(OC)c1	0%	6%	-7%	1%	x	6.7µM*
Cc1cccc(-n2c(O)c(C=Nc3cccc(O)c3)c3ccccc3c2=O)n1	-1%	-6%	1%	-7%	x	-11%
Cc1ccc(NC(=O)COc2ccc(Br)cc2C)cc1	18%	u	29%	u	-2%	9.5µM*
O=C(Nc1nccs1)c1ccc(NC(=O)C2CC=CCC2C(=O)O)cc1 (centres undefined)	6%	0%	17%	1%	-10%	17µM*
CCOc1ccc(/C=N/NC(=O)c2[nH]ncc2Br)c(O)c1	u	u	u	u	3.5µM*	2.1µM*
COCCN1CCN(C(=O)c2cc(COc3cc(C)ccc3C)on2)CC1	u	u	2.2µM*	u	x	13µM*
Cc1ccc(SCCC(=O)N2CCC(C)CC2)cc1	4.5µM*	u	3.5µM*	u	u	13µM*
COc1ccc(-c2noc(-c3cc(C(C)C)[nH]n3)n2)cc1	x	x	x	x	x	21µM*
COc1cccc(NC(=O)C(=S)NC2CCCCC2)c1	2µM*	24%	0.79µM*	u	3.5µM*	2.4µM*
CC(C)c1ccc(OCC(=O)NNC(=S)NC(=O)c2ccco2)c(Br)c1	0%	-14%	-1%	-3%	x	u
CCN(CCO)c1ccc(N=Nc2cc(C)[nH]n2)cc1	u	-9%	u	u	x	0.27µM*
Cc1ccccc1CCNCc1c(C(=O)O)c(C)n(Cc2c(F)cccc2Cl)c1C	x	x	x	x	-12%	-3%
COc1cc2c(cc1OC)C(CCN)=NCC2	x	x	x	x	-5%[9.22 µM]	x
COc1ccc(C(=O)Nc2cnc(NC(=O)c3cccs3)cc2C)cc1	u	13%	u	u	x	17µM*
O=C(O)Cc1ccc(NC(=O)Nc2cccc(Cl)c2)cc1	-3%	2%	3%	3%	x	17µM*
CCN(C(=O)CSc1nc2ccccc2n1CC(=O)N(C)C1CCCCC1)c1ccccc1	x	x	x	x	x	-8%
CCCNC(=O)c1cccc(COc2ccccc2OC)c1	1.4µM*	-2%	3.5µM*	u	14µM*	5.4µM*
CCOc1ccccc1C(=O)N(Cc1ccco1)Cc1ccco1	x	x	x	x	15%	1%
CCN(CC)c1ccc(NC(=O)COC(=O)c2ccc3ccccc3n2)cc1	11%	4%	-4%	1%	23%	24µM*
O=C(N/N=C1\CCCc2ccccc21)c1ccc([N+](=O)[O-])cc1	u	16%	3.5µM*	u	14µM*	6µM*
CCc1cc2c(=O)oc(-c3ccc(F)cc3)nc2s1	2%	-2%	12%	1%	x	4.8µM*
CNC(=O)c1sc(-c2ccc(Cl)cc2)nc1C	x	x	x	x	u	15µM*
CCOc1cccc(C(=O)Nc2nnc(-c3ccco3)s2)c1	u	u	4µM*	u	2.8µM*	4.8µM*
Cc1ccccc1NC(=O)CCCSc1nc2ccccc2s1	0%	24%	0%	2%	1%	u
COc1ccccc1N/C=C1/Sc2cc(Cl)ccc2NC1=O	1%	-2%	-10%	2%	9%	0%
SMILES	NPC1 promoter act	p53 reactivation	Rab9 promoter act	ELG1 genotoxic	SMN2 splice enh	FLuc counter
O=C(CSc1nnnn1C1CCCC1)c1ccc2c(c1)OCCO2	1.1µM*	-2%	0.63µM*	15%	21%	0.76µM*
C=CC[C@@H](C(=O)O)c1ccccc1	x	x	x	x	3%[9.22 µM]	x
Clc1ccc2nc(-c3ccc(Br)s3)cn2c1	19%	-6%	u	0.41µM*	0.71µM*	0.34µM*
COc1cc(-c2noc(-c3ccc(N4CCOCC4)c([N+](=O)[O-])c3)n2)cc(OC)c1OC	x	x	x	x	x	19µM*
Cc1c(CC(=O)O)c(=O)oc2c(C)c3occ(-c4ccc(F)cc4)c3cc12	-2%	0%	2%	-1%	x	2%
CC(=O)c1cc(-c2ccccc2)n(CC(=O)NC2CCCCCC2)c1C	x	x	x	x	x	-1%
Clc1ccc(-c2csc(N3CCC(c4ccccc4)C3)n2)cc1 (centres undefined)	3.5µM*	u	3.5µM*	u	2%	2.7µM*
O=C(CCCc1c[nH]c2ccccc12)NCc1ccccc1C(F)(F)F	-9%	7%	2%	-5%	x	2%
O=C1C=C(c2cc(F)ccc2F)C[C@@H](c2ccc(F)cc2)C1	2%	3%	-2%	0%	x	-4%
Cc1ccnc(SCC(=O)N2CCc3ccccc32)n1	3.2µM*	u	2.8µM*	u	x	u
Cn1c2cc(B(O)O)sc2c2cnn(Cc3c(F)cccc3F)c(=O)c21	-17%	x	-6%	x	x	-5%
CC(=O)Nc1cccc(-c2nc3ccccc3c(=O)o2)c1	0%	-5%	-3%	0%	-5%	-7%
CC(=O)c1ccc(OCC(O)COc2ccc(C(C)=O)cc2)cc1	-1%	3%	12%	3%	-26%	-1%
Fc1ccc(NC(=S)N2N=CCC2c2ccccc2)cc1 (centres undefined)	22%	u	18%	23µM*	10%	u
Nc1ccc(N=Nc2ccccc2)c(N)n1	26%	u	12%	u	u	17µM*
Cc1ccc(C(=O)Nc2nnc(-c3ccncc3)o2)cc1	21%	3%	u	10%	-59%	u
CC1CCN(C(=O)Cn2nnc(-c3ccc(C(C)C)cc3)n2)CC1	8%	x	2%	-2%	x	17µM*
O=C(/C(C=Nc1ccc(Br)cc1)=C(/O)c1ccco1)C(F)(F)F	u	u	3.2µM*	u	14µM*	6µM*
CC(=O)Nc1ccc(OC(=O)c2ccccc2O)cc1	x	x	x	x	-1%	x
Cc1csc(Nc2ccccc2C(F)(F)F)n1	6%	12%	-1%	-2%	-18%	u
CN(CC(=O)Nc1ccccc1Br)C(=O)COc1ccc2ccccc2c1	1%	-4%	-5%	-4%	x	-22%
O=C(Nc1nnc(-c2cc(Cl)ccc2Cl)o1)C1=COCCO1	11%	-3%	-2%	3%	x	-30%
COc1cc(NC(=O)C2=C(C)Nc3nnnn3C2c2ccc(SC)cc2)c(OC)cc1Cl (centres undefined)	x	x	x	x	0%	-19%
Cc1cc(N2CCOCC2)nc2ccc(NC(=O)C3CCC(C)CC3)cc12 (centres undefined)	-7%	4%	5%	-2%	-16%	1%
COc1ccccc1-c1noc(CSc2nc3ccc(C)cc3[nH]2)n1	x	x	x	x	9%	u
